Data: PubChem BioAssay (NCI)
The panel holds about 79,000 compounds, 15% with a hit somewhere; the sample as a whole holds those more often. The source made the active and inactive calls. Rule as the data show it: active = growth inhibition above about 70%; inactive = the rest.

Assays:
[1] = NCI Yeast Anticancer Drug Screen. Data for the rad50 strain (AID 155);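 also: 0% = growth of vehicle-only cultures of the same strain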; conditions: S. cerevisiae rad50 strain growth inhibition; at 50.0 µM; hits give high values
In short: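 DNA repair mutant yeast, compound exposure, growth read-out; inhibition is taken relative to vehicle.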

[2] = NCI Yeast Anticancer Drug Screen. Data for the mec2-1 strain (AID 157); conditions: S. cerevisiae mec2-1 strain, at 50.0 µM, hits give high values
In short: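 Compounds were applied to mec2-1 yeast cells. Their growth was then compared with that of vehicle-treated cultures to give growth inhibition.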

[3] = NCI Yeast Anticancer Drug Screen. Data for the sgs1 mgt1 strain (AID 161);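 also: 0% = growth of cultures given vehicle only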; conditions: S. cerevisiae sgs1 mgt1 strain, at 50.0 µM, hits give high values
In short: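 This yeast growth screen uses a strain with defined DNA-repair lesions; compound-treated growth is compared with vehicle-treated growth.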

[4] = NCI Yeast Anticancer Drug Screen. Data for the cln2 rad14 strain (AID 165);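 also: 0% = growth equal to vehicle treated cultures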; conditions: S. cerevisiae cln2 rad14 strain, at 50.0 µM, hits give high values
In short: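 Strain: cln2 rad14 yeast, altered in cell cycle control and DNA damage repair. Read-out: growth inhibition vs vehicle.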

[5] = NCI Yeast Anticancer Drug Screen. Data for the bub3 strain (AID 167); conditions: S. cerevisiae bub3 mutant strain, at 50.0 µM, hits give high values
In short: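 In this screen, a yeast mutant lacking normal mitotic checkpoint function is challenged with compound. Relative growth versus vehicle gives the inhibition value.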

[6] = NCI Yeast Anticancer Drug Screen. Data for the mlh1 rad18 strain (AID 175); conditions: S. cerevisiae mlh1 rad18 strain growth inhibition; at 50.0 µM; hits give high values
In short: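 A repair-deficient yeast strain is exposed to test compound, and growth is scored relative to vehicle-treated controls.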

Measured: growth inhibition

O=C(Nc1ccc(N=C=S)cc1Cl)c1cc(Br)cc(Br)c1O
active: [1] 94.3% | [2] 96.7% | [3] 95.6% | [4] 97.1% | [5] 96.8% | [6] 94.7%

O=C(O)CNC(=O)CNC(=O)c1ccc2ccccc2n1
inactive: [1] 2.7% | [2] -4.05% | [3] 11.1% | [4] 10.7% | [5] -14.3% | [6] 15.9%

Cn1cnc2c(Cl)ncnc21
inactive: [1] 12.9% | [2] 34.5% | [3] -20.9% | [4] -18.4% | [5] -0.55% | [6] 5.65%

Ic1cc2c(cc1CNCc1ccccc1)OCO2
inactive: [1] 11.7% | [2] -19.6% | [3] 26.7% | [4] -56.4% | [5] 2.6% | [6] 7.2%

CC(=O)C(C)O (stereo not given)
inactive: [1] -27.8% | [2] -18.8% | [3] -15.2% | [4] -0.95% | [5] -21.4% | [6] -21.1%

CCC(=O)Oc1ccc(C(C)(C)CC(C)(C)C)cc1
inactive: [1] 32.2% | [2] -8.85% | [3] 34% | [4] -7.05% | [5] 6.05% | [6] 51.7%

C1=CC2C3CSCC3C1C1CC21 (stereo not given)
inactive: [1] 7.95% | [2] -7.85% | [3] -4.4% | [4] -35.1% | [5] -17% | [6] -3.05%

COC(=O)CCC1=C(C)C2=NC1=CC1=NC(=CC3=NC(=Cc4[nH]c(/c(=C\O)c4C)=C2)C(C=O)=C3C)C(C)=C1CCC(=O)OC
inactive: [1] 28.1% | [2] 16.5% | [3] 32.2% | [4] 26.9% | [5] 9.15% | [6] 11.6%

O=C(CCCCCCCCC(=O)OCc1ccccc1)OCc1ccccc1
inactive: [1] 19.2% | [2] 2.55% | [3] 3.85% | [4] -24.2% | [5] 11.2% | [6] 41%

CN(C)CCCNc1ccc2ncn3c4ccccc4c(=O)c1c23
inactive: [1] -2.15% | [2] 6.2% | [3] -3.35% | [4] 20.9% | [5] 1.5% | [6] 22.4%

CCNC(=O)OCCN1C(=O)C2C3CCC(O3)C2C1=O (stereo not given)
inactive: [1] 5.25% | [2] 11.4% | [3] 22.1% | [4] 3.35% | [5] 8.5% | [6] 12.8%

CCOC(=O)c1ccc(=O)n2c1[nH]c1ccccc12
inactive: [1] 9.05% | [2] -5.65% | [3] -15.5% | [4] -0.45% | [5] -2.75% | [6] -5.45%

CCN(CC)CC(C(=O)Nc1c(C)cccc1C)/C(C)=N\NC(=O)C[N+](C)(C)C (stereo not given)
inactive: [1] 19.4% | [2] 4.85% | [3] -26.6% | [4] -21.8% | [5] -0.7% | [6] -1.9%

O=C1CC2CC1C1CCCC21 (stereo not given)
inactive: [1] -32.5% | [2] -18.5% | [3] -56% | [4] -10.2% | [5] -31.4% | [6] -40.7%

CNC(=O)n1cncn1
inactive: [1] -10.6% | [2] 3.35% | [3] -9.75% | [4] 0.1% | [5] -2.2% | [6] -12.7%

CC(C)(CC(=O)Nc1ccccc1)C(=O)O
inactive: [1] -11.8% | [2] -7.05% | [3] -19.4% | [4] -12.1% | [5] -56.9% | [6] -0.4%

S=c1nc[nH]c2nc(Cl)[nH]c12
inactive: [1] -5.45% | [2] -18.6% | [3] -21.6% | [4] -0.25% | [5] -26.6% | [6] 4%

Oc1ccc(-c2c3ccccc3c(-c3ccc(OCCBr)cc3)c3ccccc23)cc1
inactive: [1] -24.2% | [2] -9.75% | [3] -9.9% | [4] 4.65% | [5] -11.3% | [6] 7.4%

O=c1sc2ncccc2n1-c1ccc([N+](=O)[O-])cn1
inactive: [1] -3.4% | [2] 10.4% | [3] 3.15% | [4] -18.4% | [5] 11.9% | [6] -6.55%

OC1(CSc2ccccc2)CCCCC1
inactive: [1] 11.1% | [2] 22.2% | [3] 14.5% | [4] 1% | [5] -10.7% | [6] -33%

CC(=O)OCC1OC(OC(C)=O)C(NC(=O)CNC(=O)OCc2ccccc2)C(OC(C)=O)C1OC(C)=O (stereo not given)
inactive: [1] 21.8% | [2] 2.8% | [3] -16.9% | [4] 7.8% | [5] -4.75% | [6] 4.35%

O=c1c2ccccc2c2cc3nc4ccc([N+](=O)[O-])cc4c(=O)n3c3cccc1c23
inactive: [1] -0.15% | [2] -2.65% | [3] -15.7% | [4] 6.15% | [5] -4.9% | [6] -10.4%

COC1(OC)C(c2ccc(Cl)cc2)C(C#N)(C#N)C1(OC)OC (stereo not given)
inactive: [1] -7.25% | [2] -13.2% | [3] -14.2% | [4] -48.4% | [5] -1.15% | [6] -7.45%

O=c1oc2c(-c3c(O)c(=O)oc4ccccc34)cc(O)cc2s1
inactive: [1] 10.3% | [2] 14.6% | [3] 22.9% | [4] 17.1% | [5] 10% | [6] 36%

N#Cc1ccc(CC(O)(c2ccccc2)c2ccccc2)cc1
inactive: [1] 4.6% | [2] -1.25% | [3] -1.3% | [4] -12.6% | [5] 3.25% | [6] -9.7%

Cc1c(C)c(CN)c(C)c(C)c1CN
inactive: [1] -30.5% | [2] -47% | [3] -16.6% | [4] -24.2% | [5] -43.4% | [6] -31.7%

O=c1[nH]cc(NS(=O)(=O)O)c(=O)[nH]1
inactive: [1] -2.15% | [2] -5.4% | [3] 6.5% | [4] 1.45% | [5] 2.95% | [6] -0.55%

C#CC1(O)CCC2[C@@H]3CCc4cc(Oc5nc(F)nc(-c6c7ccccc7cn6C)n5)ccc4C3CC[C@@]21C (stereo not given in full)
inactive: [1] 37.5% | [2] 25.3% | [3] 1.4% | [4] 5.05% | [5] 32.6% | [6] 42.8%

C=CCOc1cc2c(cc1Cc1ccc3c(c1)OCO3)OCO2
inactive: [1] -6.85% | [2] -7.75% | [3] -7.9% | [4] 9.25% | [5] 7.5% | [6] -3.05%

Clc1nc(Cl)c2ncnc(Cl)c2n1
inactive: [1] -34.5% | [2] 16.1% | [3] -23.2% | [4] -11.4% | [5] -3.7% | [6] -5.7%

CC(=O)NC(CCCCNC(=O)NCCCl)C(=O)NCc1ccccc1 (stereo not given)
inactive: [1] 3.3% | [2] -22.8% | [3] -2.85% | [4] 20.8% | [5] -12% | [6] -8.9%

O=C(O)c1ccccc1C(=O)OCc1ccccc1
inactive: [1] -0.15% | [2] 16.1% | [3] 6.25% | [4] -11.2% | [5] 8.25% | [6] 11.9%

CCCc1oc(C)cc1CC
inactive: [1] 0.45% | [2] -22.4% | [3] 0.2% | [4] -1.95% | [5] -15.9% | [6] -10.2%

CCN(CC)CCCNc1c2ccccc2nc2ccccc12
inactive: [1] 13.7% | [2] 22.8% | [3] 9.2% | [4] 51.6% | [5] -8.1% | [6] 7%

O=[N+]([O-])c1ccc(N/N=C/c2ccccc2Cl)cc1
inactive: [1] 8% | [2] 12.4% | [3] 26.4% | [4] -1.3% | [5] 36.4% | [6] 31.4%

COc1c(O)c2ccccc2c2cc(O)ccc12
inactive: [1] 6.8% | [2] 25.1% | [3] 23.6% | [4] -14.2% | [5] 56.4% | [6] 10.2%

COC(=O)c1sc(C(=O)OC)c2c1CS(=O)C2
inactive: [1] -10.3% | [2] 2.1% | [3] 10.1% | [4] 30% | [5] 5.45% | [6] 42.2%

O=C1c2ccccc2C(=O)c2c(O)c(Cc3ccccc3)cc(O)c21
inactive: [1] 4.75% | [2] 11.9% | [3] 2.2% | [4] 14.5% | [5] 10.2% | [6] 4%

O=C(O)C(=O)NCc1cnccn1
inactive: [1] 10.9% | [2] -8.25% | [3] -3.65% | [4] -29.6% | [5] 11.9% | [6] -19.1%

O=C(NC(=O)c1c(F)cccc1F)Nc1ccc(OCc2ccccc2)cc1
inactive: [1] 24.4% | [2] 0.15% | [3] 5.45% | [4] 9% | [5] -4.15% | [6] 21.4%
